The whole screen tested about 340,000 compounds, of which about 930 (0.27%) were called active. Only a selection was taken, and actives are over-represented in it overall. Values without a mark were called inactive.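 Rule for the calls: active = inhibition above the screen-wide average of all tested compounds plus 3 SD (cut at about 25% in these data); inactive = the rest.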

These results are taken from PubChem BioAssay AID492972 (The Scripps Research Institute Molecular Screening Center, 2010).

Platelet-activating factor acetylhydrolase IB subunit alpha1 (Homo sapiens), sequence (Q15102 whole entry, looked up): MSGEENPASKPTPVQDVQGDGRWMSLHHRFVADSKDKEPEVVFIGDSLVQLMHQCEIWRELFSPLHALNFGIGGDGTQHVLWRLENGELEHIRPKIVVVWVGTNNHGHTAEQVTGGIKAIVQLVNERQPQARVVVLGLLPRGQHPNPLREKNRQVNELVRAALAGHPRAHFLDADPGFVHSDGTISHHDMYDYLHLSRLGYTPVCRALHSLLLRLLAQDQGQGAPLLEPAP

This test addresses Platelet-activating factor acetylhydrolase IB subunit alpha1 (Homo sapiens) (UniProt Q15102). The experiment in a line: PAFAH1B3 enzyme inhibitors, primary screen, biochemical, fluorescence polarization, human (AID 492972).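 Note: 0% = enzyme with DMSO only and 100% = wells lacking PAFAH1B3 protein.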 Conditions: recombinant PAFAH1B3, FP-rhodamine probe, at 3.39 µM, active compounds read high. On the technique in general: Polarisation of emitted light reports the rotation of a fluorescent probe.
Turning to `Cc1nnc(SCCCn2c(N3CCCCC3)nc3c2c(=O)[nH]c(=O)n3C)s1`, the inhibition is 5.57%.
Consider `CN(CC(=O)Nc1ccc(Cl)cc1)C(=O)CNC(=O)c1ccc2ccccc2c1`, for which the inhibition is 5.2%.
As to `CC(NC(=O)c1ccccc1)C(=O)Nc1ccccc1` (configuration not stated), the inhibition was 3.87%.
With `COC(=O)CCSc1cc([N+](=O)[O-])cc2c1c(C1OCCS1)nn2-c1ccccc1` (configuration not stated), the inhibition is -0.28%.
As for `CC(C)C(C(=O)NC1CCCCC1)N(CC1CCCO1)C(=O)CNS(=O)(=O)c1ccc(F)cc1` (configuration not stated), the inhibition is 3.67%.
`O=C(Oc1cccc(N2C(=O)C3C4c5ccccc5C(c5ccccc54)C3C2=O)c1)c1ccco1` (configuration not stated): the inhibition is 12.6%.
For `O=[N+]([O-])c1ccc(N(CCO)Cc2ccccc2)c([N+](=O)[O-])c1` the value was 4.36%.
In the case of `O=C(/C=C(O)/C=C/c1ccc(O)cc1)/C=C/c1ccc(O)cc1`, the inhibition is 36.6% (active).
As for `Cc1c(-c2ccccc2)n[nH]c1C(=O)N=Nc1c(O)[nH]c2ccccc12`, the inhibition was -61.7%.
`CCOC(=O)C1=C(C)c2ccccc2OC1(C)C(=O)OCC` (configuration not stated): the inhibition was 2.09%.
Take `CC(C)(C)NC(=O)NC(=O)CN1CCC(Cc2ccccc2)CC1`: the inhibition was 0.05%.
For `N#C/C=C1\Sc2ccccc2C(=O)N1CC(=O)N1CCN(S(=O)(=O)c2ccccc2)CC1` the value was 5.99%; for `Cc1c(C(=O)O)nnn1-c1nonc1N`, 3.33%.
Under `CCOC(=O)Cc1ncccc1C(=O)Nc1ccc(OC(F)(F)F)cc1` stands 4.95%.
In the case of `CC(C)CC[n+]1ccn(C2=C([O-])c3ccccc3C(=O)/C2=N\S(=O)(=O)c2ccccc2)c1`, the inhibition was 34.1% (active).
Consider `Cc1nc(NC(CC(C)C)C(=O)O)c2nc(C)oc2n1` (configuration not stated), for which the inhibition was 7.36%.
As to `CC1CCCC(NC(=O)COC(=O)[C@@H]2CC(O)CN2S(=O)(=O)c2ccc3c(c2)OCCO3)C1C` (some centres not stated), the inhibition was -2.21%.
On to `Cc1ccc(S(=O)(=O)N2CCN(C)CC2)cc1`, for which the inhibition was 2.98%.
Consider `CC(=O)Nc1ccc(NC(=O)C2CCCN(S(=O)(=O)c3ccc(Cl)cc3)C2)cc1` (configuration not stated), for which the inhibition was 4.7%.
On to `COc1ccc(C)cc1S(=O)(=O)N(CC(=O)Nc1cccc([N+](=O)[O-])c1)c1ccc(C)cc1`, for which the inhibition was -21.3%.
Take `CN(C)[C@@H]1C(=O)C(C(N)=O)=C(O)[C@@]2(O)C(=O)C3=C(O)c4c(O)ccc(Cl)c4[C@@H](O)[C@H]3C[C@@H]12`: the inhibition is 11%.
On to `CCCCNC(=O)N(O)C1N(/N=C/c2ccccc2O)C(=S)SC1(C)C` (configuration not stated), for which the inhibition is -1.86%.
Take `CC(C)CN1CC(C)C(=O)N(c2ccccc2)C1=S` (configuration not stated): the inhibition is 0.15%.
For `Cc1ccc(F)cc1NC(=O)Cc1nn(C)c(=O)c2ccccc12`, the inhibition is -8.34%.
On to `COc1ccc(N2CCN(C(=O)C3CCN(C(=O)c4ccccc4Cl)CC3)CC2)cc1`, for which the inhibition is -0.01%.
As for `COc1ccc(S(=O)(=O)/N=C2\C=C(NS(=O)(=O)c3ccccc3)C(=O)c3ccccc32)cc1`, the inhibition is -2.66%.
With `CCOC(=O)c1ccn(-c2nc(-c3ccco3)cc(C(F)(F)F)n2)n1`, the inhibition is 1.73%.
Take `COc1ccccc1N1CCN(c2nc(C)cc(=O)[nH]2)CC1`: the inhibition is 9.92%.
As to `C[n+]1cccc(C(=O)O)c1`, the inhibition is 4.85%.
As for `Cc1ccc(CNS(=O)(=O)c2ccc3c(c2)N(C)CCO3)cc1`, the inhibition is 8.72%.
Under `CCC(C)NC(=O)CN(C1CCCCC1)S(C)(=O)=O` (configuration not stated) stands -2.01%; under `CN(C1CCS(=O)(=O)C1)S(=O)(=O)c1ccc2ccccc2c1` (configuration not stated), 3.01%; under `CCCCCNC(=O)C1c2ccccc2Oc2ccccc21`, -4.51%.
Take `c1ccc(-c2c[nH]c(-c3ccccc3)c2)cc1`: the inhibition was 3.23%.
In the case of `CCOC(=O)CCCNC(=O)COC(=O)c1cc(Br)c(Br)s1`, the inhibition was -2.8%.
Regarding `CC(C)n1cnc2c(NCc3ccccc3)cc(OCC3CCN(C)CC3)cc21`, the inhibition is 49.8% (active).
For the compound `COCCNC(=S)N1CCC(NC(=O)C23CC4CC(CC(C4)C2)C3)CC1`, the inhibition was 7.45%.
`CC(c1ccco1)N(C(=O)COc1ccccc1[N+](=O)[O-])c1ccccn1` (configuration not stated): the inhibition was 10.8%.
In the case of `O=C(O)c1ccc(OCC2CCCO2)cc1` (configuration not stated), the inhibition was 10.9%.
Consider `O=C(NC1=CC(=O)c2ccccc2C1=O)c1ccccc1`, for which the inhibition was 28.6% (active).
For `Cn1c(Cc2cccs2)nnc1SCC(=O)Nc1ccccc1` the value was 10.8%; for `COc1ccc(CN(Cc2ccco2)S(=O)(=O)c2ccc(S(=O)(=O)N3CCCC3)cc2)cc1`, 4.29%; for `Cc1c2cnn(CC(=O)NCc3ccccn3)c(=O)c2c(C)n1Cc1ccc(Cl)cc1`, 0.23%.
For `CC(=O)OC1CCC2(C)C(=CCC3C4CC(=O)N(O)C(=O)C4(C)CCC32)C1` (configuration not stated) the value was 1.29%; for `O=C(/C=C/c1ccc2c(c1)OCCO2)c1ccc(O)cc1`, -1.41%; for `O=C(Nc1cccc2c1CCCC2)c1ccc(F)cc1`, 7.49%.
On to `O=C(Nc1nnc(-c2ccc(F)cc2)s1)c1c(F)cccc1Cl`, for which the inhibition is 4.95%.
With `CCOC(=O)c1c(C)[nH]c2c1-c1ccccc1C(=O)C2=O`, the inhibition is 58.3% (active).
With `CCCc1nc(N)nc2c1C(=O)CC(C)(C)C2`, the inhibition was 3.91%.
Turning to `O=C(NN=Cc1ccccc1O)NN=Cc1ccccc1O`, the inhibition is 7.65%.
As for `O=C1c2cccc(OCC(=O)N3N=C(c4cccs4)CC3c3ccc(F)cc3)c2CCN1Cc1ccccc1` (configuration not stated), the inhibition is 3.19%.
Take `O=C(COC(=O)c1cccnc1Cl)NC12CC3CC(CC(C3)C1)C2`: the inhibition is 16.2%.
Turning to `COc1cccc2c1C(=O)c1c(O)c3c(c(O)c1C2=O)CC(O)(C(C)=NNC(=O)c1ccc(Cl)c(Cl)c1)CC3OC1CC(N)C(O)C(C)O1` (configuration not stated), the inhibition was 44.5% (active).
`COc1ccc(N(CC(=O)NCC2CCCO2)C(=O)CCC(=O)Nc2nccs2)c(OC)c1` (configuration not stated): the inhibition was 2.48%.
As for `Cc1c(-c2nn(C)c(=O)c3ccccc23)oc2ccc(F)cc2c1=O`, the inhibition was 37.7% (active).
For the compound `CC(=O)N(C1=C(Cl)C(=O)c2ccccc2C1=O)c1ccc(C(=O)O)cc1`, the inhibition was 39% (active).
Under `COc1cccc(C2CC(c3ccccc3)=NN2S(=O)(=O)c2ccccc2)c1OC` (configuration not stated) stands 0.58%.

The term inhibition denotes the drop in the measured response relative to a control, in per cent.
